From PubChem BioAssay (NCI)
Compounds without any hit were thinned out: in the full panel of roughly 79,000, 15% have a hit. Values without a mark were called inactive. The source made the active and inactive calls. Cut-off read from the data, not from the text of the source: active = growth inhibition above about 70%; inactive = the rest.

Experiments:
[1] = NCI Yeast Anticancer Drug Screen. Data for the rad50 strain (AID 155);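 note: 0% = growth of vehicle-only cultures of the same strain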; conditions: S. cerevisiae rad50 strain growth inhibition; at 50.0 µM; active compounds read high
In short: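 Readout: growth inhibition relative to vehicle-treated cultures. Compound exposure was carried out in a genetically defined yeast strain deficient in DNA damage repair.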

[2] = NCI Yeast Anticancer Drug Screen. Data for the mec2-1 strain (AID 157); conditions: S. cerevisiae mec2-1 strain, at 50.0 µM, active compounds read high
In short: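 Cells of the genetically defined mec2-1 yeast strain are incubated with test compound. Inhibition of growth is calculated against vehicle-treated controls.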

[3] = NCI Yeast Anticancer Drug Screen. Data for the sgs1 mgt1 strain (AID 161);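 note: 0% = growth of cultures given vehicle only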; conditions: S. cerevisiae sgs1 mgt1 strain, at 50.0 µM, active compounds read high
In short: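 Test agents were incubated with a DNA-repair-mutant yeast strain. Growth was then read and compared against vehicle-treated controls.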

[4] = NCI Yeast Anticancer Drug Screen. Data for the cln2 rad14 strain (AID 165);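 note: 0% = growth equal to vehicle treated cultures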; conditions: S. cerevisiae cln2 rad14 strain, at 50.0 µM, active compounds read high
In short: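 The screen exposed genetically defined yeast (cln2 rad14) to test compounds and scored growth inhibition relative to vehicle-treated controls.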

[5] = NCI Yeast Anticancer Drug Screen. Data for the bub3 strain (AID 167); conditions: S. cerevisiae bub3 mutant strain, at 50.0 µM, active compounds read high
In short: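 Readout: yeast growth inhibition, expressed relative to vehicle-only wells. The test organism is a mutant strain from a panel with lesions in DNA repair or checkpoint genes.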

[6] = NCI Yeast Anticancer Drug Screen. Data for the mlh1 rad18 strain (AID 175); conditions: S. cerevisiae mlh1 rad18 strain growth inhibition; at 50.0 µM; active compounds read high
In short: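 Compound-treated yeast growth, normalised to vehicle controls. Strain bears defined DNA repair mutations.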

SMILES	growth inhibition [1]	growth inhibition [2]	growth inhibition [3]	growth inhibition [4]	growth inhibition [5]	growth inhibition [6]
Nc1ccc2ccc3ccccc3c2c1	50.8%	5.6%	43.4%	31.8%	27.5%	44.2%
CC1(C)C2CCC(=O)C1CC2 (stereo unspecified)	6.75%	14.2%	-22.6%	12.7%	-37.4%	-43.5%
O=C(NC(C(=O)O)c1ccccc1)c1ccc([N+](=O)[O-])cc1 (stereo unspecified)	8.2%	10.1%	13.4%	-0.6%	31.6%	11.6%
CCOC(=O)/C(C#N)=C(\C)c1ccccc1	9.65%	-5.3%	1.2%	5.15%	-25.7%	-17.6%
CCCSc1ncnc2c1nc(C)n2CO	-2.15%	-2.55%	-1.35%	-14.1%	2.3%	0%
CN(C)NC1=NS(=O)(=O)c2cc3c(cc2S1)N(N(C)C)C(=O)c1cc2c(cc1N(N(C)C)C3=O)SC(NN(C)C)=NS2(=O)=O	-6.3%	-22.5%	-14.4%	2.35%	16.4%	-2.9%
CC1SC2=NC3=C(c4ccccc4C3=O)C(c3ccccc3Cl)N2C1=O (stereo unspecified)	15.8%	8.75%	8.55%	4.95%	17.9%	23.3%
CCOC(=O)c1c(/N=C/c2cc(Br)ccc2O)sc2c1CCCC2	11.7%	-7.8%	0.4%	12.9%	-1.4%	10.7%
O=C(C/C(=N\NC(=O)C[n+]1ccccc1)C(=O)Nc1nc2ccc([N+](=O)[O-])cc2s1)CC(c1ccccc1)c1c(O)c2ccccc2oc1=O (stereo unspecified)	3.65%	-15%	-17.2%	1.6%	7.3%	-4.85%
CN(NC(=O)c1cccs1)C1=NCCN1	-25.9%	-23.2%	-24.9%	7.25%	18.4%	-7.7%
Nc1cccc(CCc2nc(N)nc(N)c2-c2ccc(Cl)cc2)c1	0.6%	21.6%	13.8%	3.2%	8.85%	-14.3%
CC(C)SCC(N)C(=O)O (stereo unspecified)	-17.8%	-10.7%	-2.65%	-15%	-11.8%	-15.8%
O=C1c2ccccc2C(=O)N1C1(C(=O)NC2(C(=O)O)CCCC2)CCCC1	-2.5%	-7.8%	-37.8%	2.6%	-38.1%	-8.6%
Cc1c2ccccc2nc(CSCC(O)CO)[n+]1[O-] (stereo unspecified)	-8.4%	10.7%	12.3%	-55.6%	14.4%	6.85%
CCN(CC)CCNC1=CC(=S)NC(C)(C)C1	-13.7%	10.6%	-2.6%	-4.2%	-1.9%	-6.05%
C/C(=N\NC(N)=S)c1ccc(/C(C)=N/NC(N)=S)cc1	-44.6%	-0.25%	0.8%	-13.2%	-1.2%	-19.6%
Cc1cc(N(CCC#N)CCC#N)ccc1/C=C1N=C(/C=C\c2ccccc2)N(NC(=O)CC(=O)Nc2ccccc2Cl)C\1=O	14.6%	-0.8%	1.55%	11.3%	2.8%	5.05%
Nc1nc(SCCCc2ccccc2)c2[nH]cnc2n1	7.95%	-2.9%	-3.4%	25.1%	31.6%	-6.55%
COc1ccc2nc(NCN3C(=O)c4ccccc4C3=O)sc2c1	5.05%	-4.05%	-19.1%	26.9%	9.9%	-5.5%
CC(=O)C1C(=O)C(=O)N(c2ccc([N+](=O)[O-])cc2)C1=O (stereo unspecified)	-26.9%	-37.4%	-10.7%	20.9%	-1.9%	-37.5%
CCC(=O)C(C)C(=O)C(=O)NCCNC(=O)C(=O)C(C)C(=O)CC (stereo unspecified)	19.9%	-1.3%	2.75%	-16.6%	-8.5%	-25.6%

SMILES	growth inhibition [1]	growth inhibition [2]	growth inhibition [3]	growth inhibition [4]	growth inhibition [5]	growth inhibition [6]
CCOC(=O)/C(F)=C/c1cccc([N+](=O)[O-])c1	13.4%	8.8%	-5.35%	10.1%	7.95%	19.8%
Cc1cc(N(CCC#N)CCC#N)ccc1/C=C(\NC(=O)/C=C/c1ccccc1)C(N)=O	3.15%	-7.85%	15.1%	-10.6%	-33.1%	-15.8%
COc1ccc(CCC(O)c2ccccc2)cc1 (stereo unspecified)	25.7%	20.4%	3.65%	16.1%	19.3%	16.1%
Clc1ccccc1-c1nnc(-c2cccc(-c3nnc(-c4ccccc4Cl)o3)n2)o1	-1.65%	6.75%	-6.55%	-9.1%	-3.4%	12%
COC(=O)c1ccccc1NC(OC)c1cccc([N+](=O)[O-])c1 (stereo unspecified)	18.6%	13.4%	12.1%	17.7%	12.6%	5.55%
Cc1cc(Cc2cc(C)c(O)c(CN(C)C)c2)cc(CN(C)C)c1O	-1.8%	-7.7%	1.35%	-19.5%	-6.1%	-7.05%
COc1ccc(C(SCC(N)C(=O)O)(c2ccccc2)c2ccccc2)cc1 (stereo unspecified)	32.8%	-11.7%	37%	-42.4%	10.8%	54.6%
COc1ccc(CSC(=S)Nc2cc(C)c(C)cc2Br)cc1	96.3% (active)	97.5% (active)	97.7% (active)	97.6% (active)	96.8% (active)	96.8% (active)
CC(C)CC(=O)OC1CCCCC1C1CCCCC1 (stereo unspecified)	-2.1%	-6.35%	12.3%	7.25%	13.4%	-4%
COc1cc(/C=N/NC2=NCCN2)ccc1O	24.4%	11.8%	13.2%	14.8%	18.9%	11.8%
CCCCOC(=O)CCc1nc2c([nH]1)c(=O)n(C)c(=O)n2C	15.8%	8.9%	9.5%	42.4%	9.65%	-0.45%
O=C(NCCNC(=O)c1cc(Cl)cc(Cl)c1O)c1cc(Cl)cc(Cl)c1O	-1.35%	11.4%	9.3%	-18.4%	-4.9%	21.8%
Cc1cc2nc(CC(O)c3nc4cc(C)c(C)cc4[nH]3)[nH]c2cc1C (stereo unspecified)	6.9%	-12.9%	-5.1%	5.1%	-4.9%	5.8%
COc1cc(/C=C/C(=O)NCCCCN)ccc1O	19.6%	8.9%	21.8%	9.6%	13%	19.7%
CC1CC=CCC1C(=O)OC/C=C/COC(=O)C1CC=CCC1C (stereo unspecified)	29.4%	-19.9%	8.65%	-9.9%	14.9%	-4.65%
CCC(/C(=N/NC(=O)C[N+](C)(C)C)c1ccccc1)C1OC(=O)c2ccccc21 (stereo unspecified)	15.2%	2.15%	16.1%	23.2%	19.4%	18.4%
Cc1cccc(CC(O)c2ccc(C=O)cc2)n1 (stereo unspecified)	20.6%	14.7%	6.75%	5.65%	14.4%	37.5%
O=C1c2ccc3c([nH]c4ccccc43)c2C(=O)N1c1ccccc1	19.7%	-2%	21.8%	11.9%	13.3%	7.35%
CCOc1ccc(N)c([N+](=O)[O-])c1	4.65%	21.9%	22.9%	-34.4%	-7.75%	3.1%
O=c1c2ccccc2nc(-c2ccccc2Cl)n1/N=C/c1ccc(Cl)cc1Cl	-1.1%	5.3%	2.1%	-3.75%	-3.5%	6.1%
